Article PMC5540273 (PLoS ONE, 2017)

Assays:
Conditions in all cases: concentration: 1 μM,replicates: in singlicate; n = 1
[1] = test system: CLK2
[2] = test system: CLK3
[3] = test system: CLK4
[4] = test system: CSF1R-autoinhibited
[5] = test system: CSF1R
[6] = test system: CSK
[7] = test system: CSNK1A1L
[8] = test system: CSNK1A1
[9] = test system: CSNK1D
[10] = test system: CSNK1E
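Note: KINOMEscan kinase panel screen.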

| Compound | %Inh [1] [%] | %Inh [2] [%] | %Inh [3] [%] | %Inh [4] [%] | %Inh [5] [%] | %Inh [6] [%] | %Inh [7] [%] | %Inh [8] [%] | %Inh [9] [%] | %Inh [10] [%] |
| --- | --- | --- | --- | --- | --- | --- | --- | --- | --- | --- |
| CCn1c(-c2nonc2N)nc2c(C#CC(C)(C)O)nc(OCCN)cc21.Cl.Cl [GSK902056] | 7 | 27 | 20 | 0 | 11 | 0 | 18 | 0 | 0 | 41 |
| Nc1nc(Nc2ccccc2)cc(-c2ccc3c(N)n[nH]c3c2)n1 [GSK2225749] | 40 | 0 | 80 | 0 | 0 | 0 | 10 | 21 | 15 | 0 |
| Cc1ccc(-n2nc(C(C)(C)C)cc2NC(=O)Nc2ccc(OCCN3CCOCC3)c3ccccc23)cc1 [GW839464] | 9 | 5 | 0 |  |  | 3 | 7 | 0 | 1 | 10 |
| Cc1cc(C(=O)Nc2ccc(Oc3ccc4nc(NC(=O)C5CC5)cn4n3)cc2)nn1-c1ccccc1 | 1 | 0 | 0 | 0 | 100 | 15 | 0 | 43 | 0 | 1 |
| Cc1ccc2c(-c3ccncc3)c(-c3ccc(F)cc3)nn2c1.Cl [GW461484] | 0 | 0 | 0 | 8 | 0 | 0 | 39 |  | 96.9 | 99.5 |
| CNC(=O)c1ccccc1Sc1ccc2c(/C=C/c3ccccn3)n[nH]c2c1 |  | 0 | 0 | 86 | 99.9 | 3 | 10 | 23 | 10 | 0 |
| C=CC(=O)Nc1cc2c(Nc3ccc(F)c(Cl)c3)ncnc2cc1OCCCN1CCOCC1 [GW781483] | 0 | 0 | 4 | 35 | 13 | 5 | 22 | 0 | 0 | 26 |
| CC(C)Nc1cc(-c2ccc3c(N)n[nH]c3c2)nc(N)n1 [GSK2221681] | 44 | 23 | 63 | 0 | 4 | 0 | 5 | 18 | 34 | 22 |
| Cc1occc1-c1nc(N)c(OC[C@@H](N)Cc2c[nH]c3ccccc23)cc1-c1cc2c(C)n[nH]c2cn1 [GSK1660450] | 97.5 | 80 | 97.6 | 0 | 18 | 0 | 71 |  | 96.6 | 99.7 |
| Cc1cc2cn[nH]c2cc1-c1cccc2c(N)c(C(N)=O)nnc12 | 11 | 15 | 0 | 0 | 6 | 98.3 | 35 | 34 | 22 | 30 |
| NC(=O)c1cc(-c2ccccc2)cc2c(C3CCNCC3)c[nH]c12 [GSK301362] | 3 | 14 | 25 | 0 | 53 | 0 | 20 | 0 | 50 | 72 |
| Cl.Cl.Nc1nc(-c2ccc3c(N)n[nH]c3c2)cc(N2CCCC(NC(=O)c3ccccc3)C2)n1 (centres unmarked) [GSK2286775] | 15 | 14 | 0 | 0 | 15 | 5 | 4 | 0 | 0 | 24 |
| CCN(CC)CCCCNc1ncc2cc(-c3c(Cl)cccc3Cl)c(NC(=O)NC(C)(C)C)nc2n1 | 0 | 0 | 0 | 85 | 99.2 | 90.5 | 0 | 30 | 14 | 61 |
| CN(C)CCOc1ccc(-c2cc(-c3c[nH]nc3-c3ccccn3)ccn2)cc1 [GW835314] | 0 | 5 | 18 | 0 | 6 | 88 | 3 | 11 | 25 | 31 |
| O=C(NCCNc1ccnc(NCc2ccc(F)cc2)n1)c1cc2ccccc2s1 [GSK1379944] | 0 | 19 | 22 | 0 | 9 | 68 | 25 | 0 | 72 | 26 |
| O=C(NCCCN1CCOC1=O)c1cnc(NCc2cc(Cl)ccc2Cl)nc1NC1CCCC1 | 1 | 0 | 4 | 12 | 32 | 12 | 5 | 34 | 12 | 76 |
| C[C@@H]1CCN(C(=O)CC#N)C[C@@H]1N(C)c1ncnc2[nH]ccc12 | 4 | 0 | 0 | 0 | 3 | 0 | 0 | 21 |  | 0 |
| C[C@@H](Oc1cc(-c2cnn(C3CCNCC3)c2)cnc1N)c1c(Cl)ccc(F)c1Cl | 9 | 1 | 0 | 82 | 93.8 | 24 | 0 | 38 | 14 | 6 |
| Cl.Oc1cc(-c2nc(-c3ccccc3)[nH]c2-c2ccncc2)ccc1Cl [SB-386023] | 0 | 24 | 11 | 0 | 2 | 1 | 25 | 41 | 71 | 77 |
| Cl.Cl.NC[C@H](Cc1ccc(C(F)(F)F)cc1)NC(=O)c1cc(Br)c(-c2ccnc3[nH]ccc23)s1 [GSK1487252] | 39 | 22 | 57 | 3 | 0 | 0 | 16 | 27 | 55 | 54 |
| C[C@H]1Oc2cc(cnc2N)-c2c(nn(C)c2C#N)CN(C)C(=O)c2ccc(F)cc21 | 4 | 0 | 22 | 0 | 15 | 0 | 20 | 0 | 35 | 0 |
| CCN(CC)CCOc1ccc(Nc2ncc3cc(-c4c(Cl)cccc4Cl)c(=O)n(C)c3n2)cc1 [SB-601273] | 10 | 0 | 0 | 100 | 99.9 | 98.4 | 3 | 13 | 39 | 60 |
| CC(C)N1C(=O)Cc2cc(Nc3ncc(C(F)(F)F)c(NCc4cccc(S(C)(=O)=O)c4)n3)ccc21 | 34 | 0 | 38 | 0 | 8 | 14 | 2 | 0 | 0 | 0 |
| Cl.Cl.NC[C@H](CC1CCCCC1)NC(=O)c1cc(Br)c(-c2ccnc3[nH]ccc23)s1 [GSK1581427] | 71 | 57 | 69 | 0 | 48 | 0 | 42 | 53 | 86 | 85 |
| Cc1n[nH]c2ccc(-c3cc(OC[C@@H](N)Cc4ccccc4)cnc3-c3ccoc3)cc12.O=C(O)C(F)(F)F.O=C(O)C(F)(F)F [GSK507358] | 54 | 23 | 60 | 0 | 17 | 0 | 94.4 |  | 98 | 99.9 |
| CN(C)CC(O)COc1ccc(Nc2nccc(-c3cnn4nc(N5CCOCC5)ccc34)n2)cc1 (centres unmarked) [GW767488] | 96.6 | 11 | 88 | 15 | 32 | 24 | 15 | 92.2 | 41 | 29 |
| COc1ccc(C[C@@H](CN)NC(=O)c2cc(Br)c(-c3ccnc4[nH]ccc34)s2)cc1.Cl.Cl [GSK1389063] | 91.4 | 77 | 95.2 | 0 | 56 | 0 | 81 | 88 | 90 | 95.9 |
